Our source for the outcome, Potency and activity change, negative = inhibition values is PubChem BioAssay (NCATS).

Assay [1] is described as follows: Stat Signaling Pathway (AID 446; active means well fitted curve in either direction with a large enough effect, not every such curve was filed as active;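 further: ME-180 cervical cancer cells given 40 pM IL-6 alongside compound; SIE-controlled beta-lactamase reporter measured as 460/530 nm FRET emission ratio; on the % scale 0 is the no-effect control and ±100 the full control effect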). In short, it runs like this: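 Overnight-plated ME-180 cells bearing a STAT Inducible Element beta-lactamase reporter; 5 h co-exposure to compound and 40 pM IL-6; values normalized to 300 pM IL-6 and 125 nM JAK inhibitor controls.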
The target in assay [2] is Glucocorticoid receptor (Homo sapiens) (UniProt P04150). Nature of the assay: GR-GFP Redistribution (AID 450;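 active means compounds whose dose series gives a full or clear partial fitted curve of increased nuclear translocation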; further: potency means the concentration at half of the fitted maximal effect). The settings on record: U2OS GR-GFP nuclear translocation, laser cytometry, 2 h.
Sequence of Glucocorticoid receptor (Homo sapiens) (P04150 whole entry, looked up): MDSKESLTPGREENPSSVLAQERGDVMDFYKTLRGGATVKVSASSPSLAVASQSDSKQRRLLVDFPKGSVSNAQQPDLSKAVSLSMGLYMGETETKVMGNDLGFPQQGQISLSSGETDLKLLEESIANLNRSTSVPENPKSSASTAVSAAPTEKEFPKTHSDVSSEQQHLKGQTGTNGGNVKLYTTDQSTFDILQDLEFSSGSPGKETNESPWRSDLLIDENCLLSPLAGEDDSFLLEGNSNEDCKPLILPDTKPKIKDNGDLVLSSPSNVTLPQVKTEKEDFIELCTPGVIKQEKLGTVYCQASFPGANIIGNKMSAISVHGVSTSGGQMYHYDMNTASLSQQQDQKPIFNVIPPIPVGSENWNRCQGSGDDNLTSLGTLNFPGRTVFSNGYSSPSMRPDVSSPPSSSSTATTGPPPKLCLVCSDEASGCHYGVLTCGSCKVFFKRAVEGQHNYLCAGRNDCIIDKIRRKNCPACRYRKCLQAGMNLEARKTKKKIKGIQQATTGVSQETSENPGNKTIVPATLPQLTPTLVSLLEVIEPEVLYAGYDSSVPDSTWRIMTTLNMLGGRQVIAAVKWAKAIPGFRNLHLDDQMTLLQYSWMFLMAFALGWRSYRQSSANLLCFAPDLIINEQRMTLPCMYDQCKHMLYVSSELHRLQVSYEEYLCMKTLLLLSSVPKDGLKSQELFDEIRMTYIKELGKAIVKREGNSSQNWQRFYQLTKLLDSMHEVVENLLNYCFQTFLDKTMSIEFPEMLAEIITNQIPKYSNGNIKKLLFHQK
For assay [3] the target is unchanged. In words: GR-EFC Redistribution (AID 451; calls by dose curve; further: potency means the concentration at half of the fitted maximal effect). To be noted: CHO-K1 GR-EFC translocation, beta-gal luminescence, 2 h. The method, boiled down:
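Translocation of GR-ED fusion to nuclear EA restores b-gal, read by luminescence after 1 h room-temperature detection. Engineered CHO-K1 biosensor cells, 1,000/well, exposed 2 h at 37 C to titrations up to 46 uM final.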

The target in assay [4] is Mitogen-activated protein kinase 10 (Mus musculus) (UniProt Q61831). Nature of the assay: JNK3 AlphaScreen Assay (AID 530; active means well fitted curve in either direction with a large enough effect, not every such curve was filed as active;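 further: kinase came from lysate of stimulated human HepG2 cells; signal reports phosphorylation of biotinylated GST-cJun 1-79 at Ser73 with 10 µM ATP; series mostly up to about 57 µM; on the % scale 0 is the no-effect control and ±100 the full control effect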). The method, boiled down: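 qHTS titrations with 15 min compound pre-incubation before adding ATP (10 uM final). Read-out: AlphaScreen of Ser73-phosphorylated biotin-GST-cJun using HepG2 lysate JNK3 activated by IL-1β and TNFα.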
(Bead proximity is the source of the signal in Alpha formats.)

Assay [5] in a line: Cell Viability - N2a (AID 540).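 Further: plate controls were DMSO alone for no effect and tamoxifen control for full effect; nearly all actives have a fitted effect of over 45% in size.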 In short, it runs like this: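 CellTiter-Glo ATP luminescence, read 20 min after reagent at room temperature, reported viability following 40 h compound treatment at 37 °C. N2a mouse neuroblastoma cells seeded 1500/well; Hill equation gave AC50.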
Assay [6] is described as follows: Cell Viability - NIH 3T3 (AID 541). Further: nearly all actives have a fitted effect of over 25% in size. Further: potency means the concentration at half of the fitted maximal effect. The source says:
NIH Chemical Genomics Center [NCGC]
NIH Molecular Libraries Screening Centers Network [MLSCN]
National Institutes of Environmental Health Sciences [NIEHS]
National Toxicology Program [NTP]
We have developed a 1536-well cell-based assay for quantitative high throughput screening (qHTS) against a number of cell lines to determine in vitro cytotoxicity of small molecules. This particular assay uses the NIH 3T3 fibroblast cell line which is established from NIH Swiss mouse embryo.
NCGC Assay Protocol Summary:
The CellTiter-Glo luminescent cell viability assay (Promega) is a homogeneous method to measure the number of viable cells in culture. The end point readout of this assay is based on quantitation of intracellular ATP, an indicator of metabolic activity, using the luciferase reaction. Luciferase catalyzes the oxidation of beetle Luciferin to oxyluciferin and light in the presence of ATP. The luminescent signal is proportional to amount of ATP present.
Using the CellTiter-Glo luminescent cell viability assay, the amount of cellular ATP was measured in the NIH 3T3 cell line with complete culture medium following compound treatment for 40 hours. The assay was performed in opaque white Kalypsys 1536-well plates. In the screen, tamoxifen and doxorubicin were used as positive controls. Library compounds were measured for their ability to cause acute toxicity in the cell line, as reflected by a decrease in intracellular ATP levels, in a concentration-dependent manner. […] AC50 values were determined from concentration-response data modeled with the standard Hill equation.
qHTS protocol for CellTiter Glo NIH 3T3 cellular assay
[Step] [Parameter] [Value] [Description]
1. Reagent; 5 uL; 1000 NIH 3T3 cells/well
2. Time; 5 hr; 37 °C incubation
4. Controls; 23 nL; Tamoxifen 0.34 uM to 100 uM & Doxorubicin 0.02 nM to 100 uM
5. Time; 40 hr; 37 °C incubation
6. Reagent; 5 uL; CellTiter Glo reagent
7. […]
8. Detection; Luminescence; Viewlux plate reader
Keywords: cell viability, cytotoxicity, NIH 3T3 cell line, luminescence, NTPHTS, NTPHTS_NCGC, NIEHS, EPA, DSSTox, MLSMR, MLSCN, NIH Roadmap, qHTS, NCGC

The nature of assay [7]: Cell Viability - HUV-EC-C (AID 542). Further: on the % scale 0 is the no-effect control and ±100 the full control effect; nearly all actives have a fitted effect of over 35% in size. In short, it runs like this: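 CellTiter-Glo luminescence measured ATP loss in HUV-EC-C cells (1000/well) after 40 hr compound exposure at 37 °C, in complete culture medium. Concentration-response data were Hill-fitted to give AC50.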
Assay [8] can be described thus: Cell Viability - H-4-II-E (AID 543). Further: on the % scale 0 is the no-effect control and ±100 the full control effect; nearly all actives have a fitted effect of over 35% in size. In short, it runs like this: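 CellTiter-Glo luminescence (intracellular ATP) measured after 40 h compound exposure at 37 °C in H-4-II-E rat hepatoma cells seeded at 1500/well. Values are AC50s fitted with the standard Hill equation.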
The nature of assay [9]: Cell Viability - SH-SY5Y (AID 544).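 Further: 0% = DMSO alone and -100% = 100 µM tamoxifen; nearly all actives have a fitted effect of over 55% in size.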 The method, boiled down:
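Cytotoxicity measured via ATP-dependent luciferase luminescence (CellTiter-Glo) following 40 h, 37 °C exposure of 1500 SH-SY5Y cells per well. Concentration-response data were fitted with the standard Hill equation to give AC50.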

A short description of assay [10]: Cell Viability - Renal Proximal Tubule (AID 545).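 Further: 0% = DMSO only and -100% = 100 µM tamoxifen; nearly all actives have a fitted effect of over 40% in size.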 The method, boiled down: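 Primary rat renal proximal tubule cells (1000/well) were treated with compounds for 40 hr at 37 °C in complete medium. Intracellular ATP was measured by CellTiter-Glo luminescence, and AC50 values came from Hill-equation fits of concentration-response data.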

Where “and” joins values, the source holds several entries; their conditions need not be identical. Equal entries are not always repeated. Unmarked numbers belong to inactive results. Results filed as inconclusive are left out. Calls of active or inactive are those of the source. Unless noted, the call rests on the fitted dose curve; in most records, active means well fitted curve in the direction sought with a large enough effect; inconclusive means small, poorly fitted or top-dose-only effect, or another doubt; inactive means no such curve, though single readings can be large; an effect the other way counts as inactive or inconclusive.

Take `COc1ccc2c(OC)c3ccoc3nc2c1OC`: the compound was called inactive in assay [1] and in assay [4]. Also, the Potency is > 20.6 µM and > 46 µM in [2]; > 20.6 µM and > 46 µM in assay [3].

Take `CC[C@]1(O)CC2CN(CCc3c([nH]c4ccccc34)[C@@](C(=O)OC)(c3cc4c(cc3OC)N(C=O)[C@H]3[C@@](O)(C(=O)OC)[C@H](OC(C)=O)[C@]5(CC)C=CCN6CC[C@]43[C@@H]65)C2)C1` (stereo partly specified): the compound was classed as inactive in assay [1]. The Potency in [2] was greater than 20.6 µM.

In the case of `Nc1ccccc1N`, the compound was classed as inactive in [4], in [5] and in assay [7]. The Potency in [6] was 6.31 µM (active).

Take `Cc1ccc(N)cc1O`: the call in assay [4], in assay [5], in assay [7], in [8], in [9] and in assay [10] was inactive. Also, in assay [6], the Potency result was “inactive”.

As to `O=C1NC(=O)C(c2cn(-c3ccccc3)nc2-c2ccc(F)cc2)N1` (stereo unspecified), the result in assay [1] was inactive. The Potency in assay [2] was greater than 20.6 µM.

Turning to `COc1ccc(C[C@H](N)C(=O)N[C@@H]2[C@H](O)[C@H](n3cnc4c(N(C)C)ncnc43)O[C@@H]2CO)cc1`, the Potency in assay [2] and in [3] was greater than 20.6 µM each time. Moreover, the outcome in assay [4] was inactive.

On to `CC(=O)O[C@H]1C(=O)[C@@]2(C)[C@H]([C@H](OC(=O)c3ccccc3)[C@]3(O)C[C@H](OC(=O)[C@H](O)[C@@H](NC(=O)c4ccccc4)c4ccccc4)C(C)=C1C3(C)C)[C@]1(OC(C)=O)CO[C@@H]1C[C@@H]2O`, for which the Potency in [2] and in assay [3] was greater than 46 µM throughout. The compound was classed as inactive in assay [4].

With `Cc1ccccc1CN1C2=NCCN2C(=O)C2=C1CCN(Cc1ccccc1)C2`, in [1], the result was inactive. The Potency in assay [2] was greater than 46 µM; in [3] it was greater than 9.22 µM. Besides, in [4], the activity change, negative = inhibition was -0.448% [at 11.4 µM].

In the case of `CC(=O)O[C@@H]1CC(C)=C2[C@H]1[C@H](C)CC[C@H]2/C=C(\C)C(=O)O`, the compound was called inactive in [4], in assay [5], in [7], in [8], in assay [9] and in assay [10]. Further, in assay [6], the Potency result was “inactive”.
